Measured values published in PubChem BioAssay (NCI).
About 79,000 compounds went through this panel and 15% of them were active in at least one assay; those are over-represented in the sample as a whole. Active and inactive are the calls of the source. Cut-off read from the data, not from the text of the source: active = growth inhibition above about 70%; inactive = the rest.

How the values were obtained:
[1] = NCI Yeast Anticancer Drug Screen. Data for the rad52 strain (AID 147);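 note: 0% = growth of vehicle-treated control cultures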; details: S. cerevisiae rad52 mutant growth inhibition, active compounds read high
How it was run: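 Growth of repair-deficient yeast cells was compared between compound-treated and vehicle-treated cultures to give percent inhibition.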

[2] = NCI Yeast Anticancer Drug Screen. Data for the wt1 strain (AID 149);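 note: 0% = growth of vehicle-treated wt1 cultures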; details: S. cerevisiae wt1 strain (SPY 50644) growth inhibition, active compounds read high
How it was run: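 wt1 yeast, compound-treated; % growth inhibition vs vehicle control.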

[3] = NCI Yeast Anticancer Drug Screen. Data for the rad50EPP+ strain (AID 151);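 note: 0% = growth of vehicle-treated control cultures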; details: S. cerevisiae rad50 mutant strain, active compounds read high
How it was run: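 Measured: growth inhibition of rad50EPP+ yeast. Reference: vehicle-treated controls. Screen uses strains with defined genetic alterations in DNA damage repair or cell cycle control.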

[4] = NCI Yeast Anticancer Drug Screen. Data for the rad50 strain (AID 155);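 note: 0% = growth of vehicle-only cultures of the same strain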; details: S. cerevisiae rad50 strain growth inhibition, active compounds read high
How it was run: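 Genetically altered yeast (DNA repair pathway); compound treatment; growth inhibition vs vehicle ctrl.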

[5] = NCI Yeast Anticancer Drug Screen. Data for the mec2-1 strain (AID 157); details: S. cerevisiae mec2-1 strain, active compounds read high
How it was run: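 Compounds were applied to mec2-1 yeast cells. Their growth was then compared with that of vehicle-treated cultures to give growth inhibition.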

[6] = NCI Yeast Anticancer Drug Screen. Data for the rad14 strain (AID 159);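 note: 0% = growth of vehicle-treated control cultures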; details: S. cerevisiae rad14 strain growth inhibition, active compounds read high
How it was run: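 Test compounds were applied to a repair-deficient yeast strain. Its growth was then compared with that of cultures given vehicle alone, and inhibition was expressed relative to those controls.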

[7] = NCI Yeast Anticancer Drug Screen. Data for the sgs1 mgt1 strain (AID 161);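 note: 0% = growth of cultures given vehicle only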; details: S. cerevisiae sgs1 mgt1 strain, active compounds read high
How it was run: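 Compounds are added to genetically altered yeast, and growth is compared with cultures given vehicle alone to give percent inhibition.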

[8] = NCI Yeast Anticancer Drug Screen. Data for the CLN2oe strain (AID 163);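 note: 0% = growth of vehicle-only control cultures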; details: S. cerevisiae CLN2oe strain, active compounds read high
How it was run: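 Cells of an engineered yeast line with disturbed cell-cycle regulation are treated with compound. Inhibition of growth is then calculated relative to the vehicle-treated reference.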

[9] = NCI Yeast Anticancer Drug Screen. Data for the cln2 rad14 strain (AID 165);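 note: 0% = growth equal to vehicle treated cultures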; details: S. cerevisiae cln2 rad14 strain, active compounds read high
How it was run: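 Strain: cln2 rad14 yeast, altered in cell cycle control and DNA damage repair. Read-out: growth inhibition vs vehicle.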

[10] = NCI Yeast Anticancer Drug Screen. Data for the bub3 strain (AID 167); details: S. cerevisiae bub3 mutant strain, active compounds read high
How it was run: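 Yeast carrying a defined mutation is treated with each compound, and growth is compared with that of vehicle-exposed cells to give inhibition.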

[11] = NCI Yeast Anticancer Drug Screen. Data for the wt2 strain (AID 169);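 note: 0% = growth of vehicle-treated yeast cultures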; details: S. cerevisiae wt2 strain growth inhibition, active compounds read high
How it was run: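 Growth of compound-treated yeast is measured and expressed as inhibition relative to vehicle-only controls.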

[12] = NCI Yeast Anticancer Drug Screen. Data for the mlh1 strain (AID 171);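 note: 0% = growth of vehicle-treated control cultures of the same strain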; details: S. cerevisiae mlh1 strain growth inhibition, active compounds read high
How it was run: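 Test agents were incubated with yeast bearing a defined DNA damage repair or cell cycle control alteration; values are growth inhibition normalised to vehicle-treated cultures.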

[13] = NCI Yeast Anticancer Drug Screen. Data for the sgs1 strain (AID 173);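 note: 0% = growth of vehicle-only control cultures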; details: S. cerevisiae sgs1 mutant, active compounds read high
How it was run: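 Strain with an altered DNA repair or cell cycle pathway exposed to compound. Growth then measured. Value = inhibition versus vehicle control.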

[14] = NCI Yeast Anticancer Drug Screen. Data for the mlh1 rad18 strain (AID 175); details: S. cerevisiae mlh1 rad18 strain growth inhibition, active compounds read high
How it was run: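 A repair-deficient yeast strain is exposed to test compound, and growth is scored relative to vehicle-treated controls.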

[15] = NCI Yeast Anticancer Drug Screen. Data for the rad18 strain (AID 177); details: S. cerevisiae rad18 mutant growth inhibition, active compounds read high
How it was run: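 DNA-repair-defective yeast; compound treatment; growth inhibition scored against vehicle.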

[16] = at 5.0 µM (retest, dose inferred, filed as 0.5)
[17] = at 50.0 µM (retest, dose inferred, filed as 5.0)

Measured: growth inhibition

Cc1ccccc1NC(=O)c1c(C)oc2c1C(=O)c1ccccc1C2=O
inactive: [1]; at 1.2 µM -7% | [1]; at 3.7 µM -6% | [1]; at 11.0 µM 3% | [1]; at 33.0 µM 17% | [1]; at 100.0 µM 69% | [2]; at 1.2 µM -28% | [2]; at 3.7 µM -23% | [2]; at 11.0 µM -23% | [2]; at 33.0 µM -5% | [2]; at 100.0 µM 60% | [3]; at 1.2 µM -8% | [3]; at 3.7 µM -17% | [3]; at 11.0 µM 7% | [3]; at 33.0 µM 42% | [4]; at 1.2 µM -13% | [4]; at 3.7 µM -12% | [4]; [16] 6% | [4]; at 11.0 µM -1% | [4]; at 33.0 µM 7% | [4]; [17] 33% | [5]; at 1.2 µM -28% | [5]; at 3.7 µM -31% | [5]; [16] -10% | [5]; at 11.0 µM -24% | [5]; at 33.0 µM 19% | [5]; at 50.0 µM 50.5% | [6]; at 1.2 µM -45% | [6]; at 3.7 µM -28% | [6]; at 11.0 µM -26% | [6]; at 33.0 µM 12% | [7]; [16] -10% | [7]; [17] 3% | [8]; at 1.2 µM -13% | [8]; at 3.7 µM 19% | [8]; at 11.0 µM 9% | [8]; at 33.0 µM 39% | [9]; [16] 1% | [9]; [17] 51% | [9]; at 50.0 µM 53.1% | [10]; at 1.2 µM -57% | [10]; at 3.7 µM -36% | [10]; [16] 17% | [10]; at 11.0 µM -23% | [10]; at 33.0 µM 25% | [10]; at 50.0 µM 69.2% | [11]; at 1.2 µM -6% | [11]; at 3.7 µM -7% | [11]; at 11.0 µM 14% | [11]; at 33.0 µM 30% | [12]; at 1.2 µM -2% | [12]; at 3.7 µM -8% | [12]; at 11.0 µM -12% | [12]; at 33.0 µM -5% | [13]; at 1.2 µM -15% | [13]; at 3.7 µM -15% | [13]; at 11.0 µM -2% | [13]; at 33.0 µM 24% | [14]; [16] -2% | [15]; at 1.2 µM -23% | [15]; at 3.7 µM -24% | [15]; at 11.0 µM -17% | [15]; at 33.0 µM -8% | [15]; at 100.0 µM 55%
active: [3]; at 100.0 µM 82% | [4]; at 50.0 µM 82.2% | [4]; at 100.0 µM 86% | [5]; [17] 71% | [5]; at 100.0 µM 92% | [6]; at 100.0 µM 93% | [7]; at 50.0 µM 71% | [8]; at 100.0 µM 87% | [10]; [17] 94% | [10]; at 100.0 µM 85% | [11]; at 100.0 µM 87% | [12]; at 100.0 µM 85% | [13]; at 100.0 µM 83% | [14]; [17] 76% | [14]; at 50.0 µM 77%
